Screening results: PubChem, National Center for Advancing Translational Sciences (NCATS)
Rab9 promoter act: qHTS Assay for Rab9 Promoter Activators | Huh7 Rab9 promoter-luciferase reporter, luminescence, 24 h | Potency, µM (top dose mostly 9.22 µM), without a hit: at the highest dose activation, negative = inhibition, hits mostly activators | 320,000 compounds, 2.8% hits; further: % of control where 0% means no effect; nearly all actives have a fitted effect of over 60% in size
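Huh7 cells stably carrying Rab9 promoter–luciferase reporter, plated 1500 cells/well, compound added after 2 h and incubated 24 h at 37 °C; luciferase luminescence then read after 10 min with detection reagent.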
Luc counter: Counterscreen for Luciferase (Kinase-Glo TM) Inhibition; Luciferin 4-monooxygenase (Photuris pensylvanica), Q27757; Kinase-Glo luciferase, ATP luminescence, 8 min; Potency, µM (highest dose often 38.3 µM), for inactives: at the top dose activity change, negative = inhibition, actives largely listed as inhibitors; 200,000 compounds, 0.28% hits; AID 1379, 2008; further: on the % scale 0 is the no-effect control and ±100 the full control effect; nearly all actives have a fitted effect of over 60% in size
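Substrate mix (final 50 mM imidazole pH 7.2, 50 mM KCl, 7 mM MgCl2, 10 uM ATP, 0.01% Tween 20, 0.05% BSA) plus pin-tool compound, then Kinase-Glo detection mix; 8 min ambient, luminescence read.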
ELG1 genotox: qHTS screen for small molecules that induce genotoxicity in human embryonic kidney (HEK293T) cells expressing luciferase-tagged ELG1; 330,000 compounds, 1.3% hits; Potency, µM (highest dose often 46 µM), for the others: top-dose activity change, positive = activation, most hits filed as activators; HEK293T ELG1-luciferase reporter, luminescence, 16 h; further: % of control where 0% means no effect; nearly all actives have a fitted effect of over 60% in size
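16 hr compound incubation (37 °C, 5% CO2) of HEK293T cells carrying luciferase-tagged ELG1; luciferase then measured by ONE-Glo luminescence after 30 min at RT.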
NPC1 promoter act: qHTS Assay for NPC1 Promoter Activators; Huh7 NPC1 promoter luciferase reporter, 24 h; Potency, µM (titrated, usually from 9.22 µM), without a hit: at the highest dose activation, usual class: activators; 320,000 compounds, 2.4% hits; further: % of control where 0% means no effect; nearly all actives have a fitted effect of over 60% in size
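Huh7 reporter cells (NPC1 promoter driving luciferase) are dosed with compound for 24 h at 37 °C, 5% CO2; luciferase detection reagent is then added and luminescence measured after 10 min at ambient temperature.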
FLuc modulator: qHTS profiling assay for firefly luciferase inhibitor/activator using purifed enzyme and Km concentrations of substrates (counterscreen for miR-21 project). Luciferin 4-monooxygenase (Photinus pyralis), P08659. AID 588342, 2011. purified FLuc, Km substrates, luminescence inhibition. Potency, µM (series often up to 57.5 µM), inactives show at the highest dose activity change, negative = inhibition, hits mostly inhibitors. 360,000 compounds, 6.9% hits;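 further: plate controls were vehicle for no effect and reference inhibitor for full effect; nearly all actives have a fitted effect of over 55% in size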
Target sequence (P08659 whole entry, looked up): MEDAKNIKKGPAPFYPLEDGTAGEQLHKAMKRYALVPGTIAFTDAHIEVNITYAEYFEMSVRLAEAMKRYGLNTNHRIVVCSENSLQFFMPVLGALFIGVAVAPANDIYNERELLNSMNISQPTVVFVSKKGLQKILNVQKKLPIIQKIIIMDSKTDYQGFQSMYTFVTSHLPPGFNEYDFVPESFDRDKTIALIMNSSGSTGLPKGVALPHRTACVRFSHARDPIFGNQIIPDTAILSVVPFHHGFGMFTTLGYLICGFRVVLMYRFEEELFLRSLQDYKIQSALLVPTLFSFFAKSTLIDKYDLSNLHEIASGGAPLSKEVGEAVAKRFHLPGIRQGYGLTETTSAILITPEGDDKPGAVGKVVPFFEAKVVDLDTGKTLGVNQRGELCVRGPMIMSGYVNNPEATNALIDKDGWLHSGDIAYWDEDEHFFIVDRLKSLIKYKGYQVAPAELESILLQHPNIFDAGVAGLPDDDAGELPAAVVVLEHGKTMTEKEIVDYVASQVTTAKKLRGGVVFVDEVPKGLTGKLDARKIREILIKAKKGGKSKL
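Purified P. pyralis luciferase (10nM final) with 10uM D-luciferin and 10uM ATP (Km levels) in 50mM Tris acetate pH 7.5, 10mM Mg acetate, 0.01% Tween-20, 0.05% BSA; qHTS 6-point titration, ~60 µM downward; luminescence read.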
SMN2 splice enh: qHTS Assay for Enhancers of SMN2 Splice Variant Expression. HEK293 SMN2-luciferase splicing reporter, luminescence, 30-36 h. Potency, µM (doses to about 46.1 µM), without a hit: top-dose activity change, positive = activation, hits mostly activators. 210,000 compounds, 2.8% hits; further: % of control where 0% means no effect; nearly all actives have a fitted effect of over 55% in size
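HEK293 cells carry an SMN2 minigene-luciferase reporter in which exon 7 inclusion puts luciferase in frame. Cells were seeded at 2000 cells/well, attached for 10-12 hours, then exposed to compounds for 30-36 hours at 37C before ONE-Glo luminescence.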
* = called active by the depositor; ? = inconclusive; · = no result shown; [ ] = another dose, or the depositor's remark. The list is not random: actives were taken first. Their share in the collection is about 7.3%. The call rests on the fitted dose curve; in most records, active means well fitted curve in the direction sought with a large enough effect; inconclusive means small, poorly fitted or top-dose-only effect, or another doubt; inactive means no such curve, though single readings can be large; an effect the other way counts as inactive or inconclusive. Potency means the concentration at half of the fitted maximal effect.

SMILES	Rab9 promoter act	Luc counter	ELG1 genotox	NPC1 promoter act	FLuc modulator	SMN2 splice enh
O=C(O)c1cccc(NC(=S)NC(=O)c2ccncc2)c1	2%	1%	4%	-1%	?	8%
CCc1ccc(-c2csc(NC(=O)C3=COCCO3)n2)cc1	0.79µM*	·	?	0.89µM*	8.5µM*	·
O=C(/C=C/c1ccccc1)c1ccc2c(c1)OCCCCO2	1.1µM*	-11%	?	1µM*	0.38µM*	?
CC(C)C[C@@H](CC(=O)N[C@H](CC(=O)N[C@@H]1CCNC[C@H]1C(=O)N[C@H](CC(=O)N[C@@H](CCC(=O)O)CC(=O)O)Cc1ccccc1)C(C)C)NC(=O)[C@@H]1CCCC[C@H]1N	·	-5%	·	·	·	8%
CC(C)CC(=O)Nc1ccc(C(=O)OCc2cc(=O)n3nc(C(C)C)sc3n2)cc1	·	·	·	·	-3%	·
CSc1sccc1/C=C(/C#N)C(=O)c1ccco1	12%	·	8%	19%	15µM*	·
CC(=O)O[C@H]1CC[C@@]2(C)[C@@H](CC[C@H]3[C@H]2CC(=O)[C@@]2(C)[C@@H]3C[C@H]3CC(C)=CC(=O)[C@H]32)C1	·	-4%[7.66 µM]	·	·	·	12%[9.22 µM]
COc1ccc(Nc2oc(-c3ccc(Cl)cc3)nc2C#N)cc1	?	-2%	?	?	2.7µM*	14µM*
Cc1ccc(-n2ncc(C(=O)NCCCN3CCN(C)CC3)c2C2CCN(C(=O)OC(C)(C)C)CC2)cc1	·	·	·	·	-3%	·
Cc1cnn(C(=O)c2cc(-c3ccccc3)nc3ccccc23)c1	8%	-4%	-3%	2%	17µM*	7%
CCOc1ccccc1Nc1ccc2cc(S(=O)(=O)N3CCCCC3)ccc2n1	·	·	·	·	-2%	·
COc1ccc(C(=O)N(Cc2ccccc2)c2cccc(C)c2)cc1	?	·	15µM*	?	-1%	·
COc1ccc(OC)c(NC(=O)c2ccc(-c3csc(C)n3)cc2)c1	25%	·	7%	25%	5.4µM*	·
COc1ccc(CNC(=O)c2cc(Nc3ccc(C)cc3C)nc3ccccc23)cc1	·	·	·	·	8.5µM*	-11%
Clc1ccc(-c2[nH]ncc2N=Nc2ccccc2)cc1	-6%	·	4%	-1%	-4%	·
Cc1ccc(C(=O)O)cc1NC(=S)NC(=O)c1ccc(COc2ccccc2)cc1	7%	·	1%	2%	12µM*	·
CC(=O)Nc1ccc(NC(=O)C(=O)c2cn(CC(=O)N3CCCC3)c3ccccc23)cc1	0%	·	-6%	7%	-13%	·
O=C1CCC(=O)N1c1ccc(-c2nc3sc4c(c3c(=O)o2)CCC4)cc1	2%	·	-1%	-3%	21µM*	·
CC1=CN2C(=N)/C(=C/c3ccc([N+](=O)[O-])o3)C(=O)N=C2S1	-54%	-7%	-14%	-30%	13µM*	-39%
Cc1ccc(SCCC(=O)N2CCOCC2)cc1	23%	-1%	8%	26%	?	?
Cc1cc(Nc2ccccc2O)c2ccccc2n1	-2%	1%	-2%	0%	0%	·
O=C(Oc1ccc(-c2ccccc2)cc1)N1CCCCC1	·	-1%	·	·	8.5µM*	?
Cn1c(=O)c(C=Nc2ccccc2)c(O)c2ccccc21	0%	·	0%	-4%	4.3µM*	·
COc1ccccc1NC(=O)Nc1nc2ccc(S(N)(=O)=O)cc2s1	4µM*	·	?	?	?	·
Fc1cccc(Nc2c3c(nc4ccccc24)CCC3)c1	4%[1.84 µM]	·	-3%	-11%	-2%	·
CC(=O)Nc1ccc(NC(=O)CCc2c(C)nc3c(c(C)nn3-c3ccc(C)cc3)c2C)cc1	·	·	·	·	0%	6%
CCCCNC(=O)Nc1ccccc1CC	0%	·	0%	2%	5%	·
